The target of assay [1] is rat Oxytocin Receptor (OXT), Oxtr (gene 25342) (UniProt P70536). The experiment in a line: NVS_GPCR_rOXT: NovaScreen (NVS) G Protein-Coupled Receptor Assay for rat Oxytocin Receptor (OXT) (AID 2283330). The method in brief:
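Radioligand displacement on rat uterine membranes, 1 h incubation, filter-based scintillation counting. Chemicals were screened in duplicate at 25 uM, and those passing threshold were retested in concentration-response up to 50 uM. Loss of binding was fitted versus DMSO.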

For assay [2], the target named is human Androgen Receptor (AR), AR (gene 367) (UniProt P10275). Description: NVS_NR_hAR: NovaScreen (NVS) Nuclear Receptor Binding Assay for human Androgen Receptor (AR) (AID 2283332). The method in brief: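 LnCAP cell-free extract; radioligand displacement read by scintillation counting after 20 h. Primary screen single concentration 25 uM in duplicate, actives then run as concentration series; loss-of-signal fitted relative to DMSO baseline.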

Assay [3] concerns the target Glutamate receptor ionotropic, kainate 1 (Rattus norvegicus) (UniProt P22756). Description: NVS_IC_rKAR: NovaScreen (NVS) Ion Channel Assay for rat Kainic Acid Receptors (KAR) (AID 2283334; active means hit-call score of the fitted dose curve at least 0.9, where 1 is the maximum; inactive means score below 0.9). In a few lines: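 Radioligand displacement binding using rat forebrain membranes, 1 h incubation, filter-based scintillation counting. Screened in duplicate at 25 uM, with actives retested in concentration-response up to 50 uM; fitted against DMSO.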

The target in assay [4] is rat Gamma-Aminobutyric Acid Type A Receptor BDZ, alpha 6 site (GABARa6), Gabra6 (gene 29708) (UniProt P30191). Description: NVS_LGIC_rGABARa6: NovaScreen (NVS) Ligand-Gated Ion Channel Assay for rat Gamma-Aminobutyric Acid Type A Receptor BDZ, alpha 6 site (GABARa6) (AID 2283339). The protocol:
NVS_LGIC_rGABARa6 is a biochemical, single-readout assay that uses extracted gene-proteins from Rat cerebellar membranes in a tissue-based cell-free assay. Measurements were taken 1 hour after chemical dosing in a 48-well plate.NVS_LGIC_rGABARa6 is one of one assay component(s) measured or calculated from the NVS_LGIC_rGABARa6 assay. It is designed to make measurements of radioligand binding, a form of binding reporter, as detected with scintillation counting signals by Filter-based radiodetection technology.Data from the assay component NVS_LGIC_rGABARa6 was analyzed into 1 assay endpoint. This assay endpoint, NVS_LGIC_rGABARa6, was analyzed in the positive analysis fitting direction relative to DMSO as the negative control and baseline of activity. Using a type of binding reporter, loss-of-signal activity can be used to understand changes in the binding as they relate to the gene Gabra6. Furthermore, this assay endpoint can be referred to as a primary readout, because the performed assay has only produced 1 assay endpoint. To generalize the intended target to other relatable targets, this assay endpoint is annotated to the ion channel intended target family, where the subfamily is ligand-gated ion channel. […]

For assay [5], the target named is rat Glycine Receptor, Strychnine-sensitive (GlyRStrySens), Glra1 (gene 25674) (UniProt P07727). Description: NVS_LGIC_rGlyRStrySens: NovaScreen (NVS) Ligand-Gated Ion Channel Assay for rat Glycine Receptor, Strychnine-sensitive (GlyRStrySens) (AID 2283341). The method in brief: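 Radioligand displacement on rat spinal cord membranes, 1 hr, filter scintillation read-out. Single-concentration duplicate screen at 25 uM; chemicals meeting threshold (e.g., 30% inhibition) rerun in concentration-response up to 50 uM. Loss of binding fitted versus DMSO.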

In assay [6] the test system is guinea pig Histamine Receptor (H2), gene 100729734. Description: NVS_GPCR_gH2: NovaScreen (NVS) G Protein-Coupled Receptor Assay for guinea pig Histamine Receptor (H2) (AID 2283342). The method in brief: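 Radioligand displacement on guinea pig striatal membranes, 1 h after dosing, filter-based scintillation counting; loss of signal versus DMSO. Single-point screen at 25 uM in duplicate, then concentration-response up to 50 uM.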

Assay [7] deals with Bile acid receptor (Homo sapiens) (UniProt Q96RI1). Description: NVS_NR_hFXR_Antagonist: NovaScreen (NVS) Nuclear Receptor Binding Assay for human Farnesoid X Receptor Antagonism (FXR) (AID 2283350). In a few lines: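 Cell-free TR-FRET ligand-binding read-out on human FXR (NR1H4) in antagonist mode, measured 1 h after dosing. Primary screen in duplicate at 25 uM, actives retested in concentration series; signal loss scored versus DMSO.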

A further assay relates to NCBI gene 100848466. The experiment in a line: NVS_NR_bPR: NovaScreen (NVS) Nuclear Receptor Binding Assay for bovine Progextron Receptor (PR) (AID 2283343). In a few lines:
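Bovine uterine membrane preparation; radioligand displacement read by scintillation counting 18 h after dosing. Primary screen single concentration, 25 uM, in duplicate; actives followed up in concentration series. Signal loss versus DMSO baseline.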

The structures appear in SMILES notation. Values joined by “and” are separate entries in the source; they are usually repeats but may differ in a detail not shown here. Equal entries are not always repeated. Inconclusive results are not listed. Active and inactive are the calls of the source. How the source made its calls, unless noted: active means hit-call score of the fitted dose curve at least 0.9, where 1 is the maximum; inconclusive means response in the unintended direction; inactive means score below 0.9.

As usually defined, the AC50 is the midpoint of the concentration-response curve, whichever way the signal moves.

human Androgen Receptor (AR), AR (gene 367), sequence (P10275 whole entry, looked up): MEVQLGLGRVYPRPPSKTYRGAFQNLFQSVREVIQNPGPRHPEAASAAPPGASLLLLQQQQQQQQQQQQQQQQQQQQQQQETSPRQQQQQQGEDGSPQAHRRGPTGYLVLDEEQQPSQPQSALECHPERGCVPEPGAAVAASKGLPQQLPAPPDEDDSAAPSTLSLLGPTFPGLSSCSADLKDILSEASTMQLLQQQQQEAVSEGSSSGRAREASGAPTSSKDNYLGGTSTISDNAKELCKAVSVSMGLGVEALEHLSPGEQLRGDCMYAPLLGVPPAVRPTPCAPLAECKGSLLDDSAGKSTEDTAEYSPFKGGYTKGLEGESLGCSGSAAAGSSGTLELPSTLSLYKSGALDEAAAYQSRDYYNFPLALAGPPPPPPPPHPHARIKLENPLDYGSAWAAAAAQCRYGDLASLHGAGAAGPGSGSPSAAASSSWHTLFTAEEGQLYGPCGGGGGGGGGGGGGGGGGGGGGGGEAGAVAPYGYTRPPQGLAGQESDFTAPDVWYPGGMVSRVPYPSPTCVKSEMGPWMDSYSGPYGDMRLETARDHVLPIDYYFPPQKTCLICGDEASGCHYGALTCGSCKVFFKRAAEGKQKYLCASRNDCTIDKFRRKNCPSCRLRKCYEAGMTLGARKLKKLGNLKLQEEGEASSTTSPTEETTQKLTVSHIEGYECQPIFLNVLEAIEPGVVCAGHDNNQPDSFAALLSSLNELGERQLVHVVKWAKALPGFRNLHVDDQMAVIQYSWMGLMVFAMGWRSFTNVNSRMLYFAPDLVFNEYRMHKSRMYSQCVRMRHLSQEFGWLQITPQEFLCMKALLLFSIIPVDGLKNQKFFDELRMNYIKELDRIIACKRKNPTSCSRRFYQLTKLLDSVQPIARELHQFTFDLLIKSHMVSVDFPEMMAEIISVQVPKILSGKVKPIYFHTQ
Bile acid receptor (Homo sapiens), sequence (Q96RI1 whole entry, looked up): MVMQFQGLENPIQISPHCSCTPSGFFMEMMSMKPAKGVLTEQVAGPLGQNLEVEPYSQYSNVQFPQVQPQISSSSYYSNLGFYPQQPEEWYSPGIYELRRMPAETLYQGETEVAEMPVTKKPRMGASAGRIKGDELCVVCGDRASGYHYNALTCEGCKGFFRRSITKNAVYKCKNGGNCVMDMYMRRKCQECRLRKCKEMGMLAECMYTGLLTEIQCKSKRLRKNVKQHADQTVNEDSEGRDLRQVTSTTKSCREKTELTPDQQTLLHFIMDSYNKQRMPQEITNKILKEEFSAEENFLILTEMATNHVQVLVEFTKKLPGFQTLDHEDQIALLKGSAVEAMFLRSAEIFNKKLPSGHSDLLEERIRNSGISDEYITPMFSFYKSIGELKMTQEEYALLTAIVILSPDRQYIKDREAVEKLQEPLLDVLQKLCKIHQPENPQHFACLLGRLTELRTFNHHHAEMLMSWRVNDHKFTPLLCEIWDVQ
rat Gamma-Aminobutyric Acid Type A Receptor BDZ, alpha 6 site (GABARa6), Gabra6 (gene 29708), sequence (P30191 whole entry, looked up): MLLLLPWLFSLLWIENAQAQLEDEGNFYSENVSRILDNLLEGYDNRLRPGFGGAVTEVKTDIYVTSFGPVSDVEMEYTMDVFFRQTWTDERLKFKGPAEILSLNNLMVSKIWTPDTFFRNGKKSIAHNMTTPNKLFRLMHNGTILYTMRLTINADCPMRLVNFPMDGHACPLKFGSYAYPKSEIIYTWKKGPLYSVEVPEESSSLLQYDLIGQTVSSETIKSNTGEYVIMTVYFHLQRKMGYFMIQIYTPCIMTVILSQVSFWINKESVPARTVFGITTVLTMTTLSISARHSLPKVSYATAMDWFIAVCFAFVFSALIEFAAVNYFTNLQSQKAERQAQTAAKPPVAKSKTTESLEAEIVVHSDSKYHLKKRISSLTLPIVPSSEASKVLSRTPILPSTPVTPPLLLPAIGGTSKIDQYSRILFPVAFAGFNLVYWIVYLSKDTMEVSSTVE
rat Glycine Receptor, Strychnine-sensitive (GlyRStrySens), Glra1 (gene 25674), sequence (P07727 whole entry, looked up): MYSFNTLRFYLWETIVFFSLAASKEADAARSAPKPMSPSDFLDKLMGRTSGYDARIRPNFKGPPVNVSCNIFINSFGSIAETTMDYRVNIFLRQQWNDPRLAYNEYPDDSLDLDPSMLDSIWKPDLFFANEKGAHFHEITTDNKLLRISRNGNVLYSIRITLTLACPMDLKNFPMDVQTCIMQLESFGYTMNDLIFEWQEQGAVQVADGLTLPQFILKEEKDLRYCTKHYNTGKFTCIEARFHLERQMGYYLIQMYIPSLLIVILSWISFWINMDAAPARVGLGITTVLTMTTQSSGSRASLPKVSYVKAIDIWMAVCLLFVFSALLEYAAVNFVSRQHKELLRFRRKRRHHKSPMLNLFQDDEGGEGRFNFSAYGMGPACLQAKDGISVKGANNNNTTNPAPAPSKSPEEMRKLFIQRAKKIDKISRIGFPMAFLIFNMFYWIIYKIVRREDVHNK
Glutamate receptor ionotropic, kainate 1 (Rattus norvegicus), sequence (P22756 whole entry, looked up): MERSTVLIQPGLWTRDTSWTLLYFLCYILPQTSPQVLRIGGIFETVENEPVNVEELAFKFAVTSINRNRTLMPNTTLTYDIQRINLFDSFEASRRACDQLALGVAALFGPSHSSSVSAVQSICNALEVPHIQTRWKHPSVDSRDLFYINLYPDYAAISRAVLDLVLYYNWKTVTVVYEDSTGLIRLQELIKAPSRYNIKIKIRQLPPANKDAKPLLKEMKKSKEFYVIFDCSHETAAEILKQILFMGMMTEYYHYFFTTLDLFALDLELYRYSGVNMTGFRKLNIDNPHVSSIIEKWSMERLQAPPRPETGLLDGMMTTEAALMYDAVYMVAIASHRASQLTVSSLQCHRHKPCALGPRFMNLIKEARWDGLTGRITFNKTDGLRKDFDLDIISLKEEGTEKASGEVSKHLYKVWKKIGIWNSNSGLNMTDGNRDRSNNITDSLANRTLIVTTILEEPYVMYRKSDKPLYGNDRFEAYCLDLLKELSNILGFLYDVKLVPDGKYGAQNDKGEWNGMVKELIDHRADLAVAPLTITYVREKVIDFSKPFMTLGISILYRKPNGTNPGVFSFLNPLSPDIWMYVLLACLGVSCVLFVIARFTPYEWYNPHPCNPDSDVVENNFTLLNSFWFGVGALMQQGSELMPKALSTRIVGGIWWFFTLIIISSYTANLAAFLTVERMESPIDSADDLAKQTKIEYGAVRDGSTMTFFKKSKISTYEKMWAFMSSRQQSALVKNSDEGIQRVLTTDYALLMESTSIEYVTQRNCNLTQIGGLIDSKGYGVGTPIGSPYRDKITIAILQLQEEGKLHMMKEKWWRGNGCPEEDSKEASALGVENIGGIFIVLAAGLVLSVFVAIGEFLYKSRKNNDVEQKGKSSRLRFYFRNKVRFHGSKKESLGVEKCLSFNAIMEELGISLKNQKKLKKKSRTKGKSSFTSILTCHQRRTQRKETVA
rat Oxytocin Receptor (OXT), Oxtr (gene 25342), sequence (P70536 whole entry, looked up): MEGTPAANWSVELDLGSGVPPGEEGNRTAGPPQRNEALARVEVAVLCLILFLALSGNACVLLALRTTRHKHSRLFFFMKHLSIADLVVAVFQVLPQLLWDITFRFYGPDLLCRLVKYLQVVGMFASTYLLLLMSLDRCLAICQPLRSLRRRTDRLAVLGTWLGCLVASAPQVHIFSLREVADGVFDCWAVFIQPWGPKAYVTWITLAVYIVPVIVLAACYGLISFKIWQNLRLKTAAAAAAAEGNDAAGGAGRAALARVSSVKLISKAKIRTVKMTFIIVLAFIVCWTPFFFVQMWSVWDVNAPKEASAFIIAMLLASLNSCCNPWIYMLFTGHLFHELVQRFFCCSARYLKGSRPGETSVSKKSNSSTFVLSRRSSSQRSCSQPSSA

`O=C(N[C@H](c1ccccc1)[C@@H]1CN2CCC1CC2)c1c(Cl)ccc(C(F)(F)F)c1Cl`: the result in assay [1] was inactive.

With `Nc1ccc(Cl)cc1N`, the molecule was classed as inactive in assay [2]. As for `C[C@]12C=CC3=C4CCC(=O)C=C4CC[C@H]3[C@@H]1CC[C@@H]2O`, the AC50 in assay [2] is 0.345 nM (active) and 9.04 nM (active). Take `C1=Cc2cccc3cccc1c23`: the outcome in assay [3] was inactive. The same measure, in the same setting: the same measure for `CCOc1cccc(C2(N3CCN(c4ccccc4)CC3)CCC(C)CC2)c1` (stereo not drawn): “inactive”. As for `Cc1ccc(N)c(N)c1`, the molecule was called inactive in assay [4]. Still for that read-out and setting: the same measure for `CC(C)(O)c1cnn2c(-c3ccc(F)c(-c4c(F)cccc4C#N)c3)cnc2n1`: “inactive”. Regarding `CCOC(=O)[C@]1(c2ccccc2)Oc2ccccc2[C@@H]1N`, the AC50 in assay [5] was 25 µM (active). Consider `Nc1ccc(Cc2ccc(N)cc2)cc1`, for which the molecule was called inactive in assay [5]. Take `[Cl-].[Cl-].[Hg+2]`: the AC50 in assay [6] is 8.27 µM (active). Moreover, the molecule was classed as inactive in assay [7]. For `CN(C)[C@@H]1C(=O)C(C(N)=O)=C(O)[C@@]2(O)C(=O)C3=C(O)c4c(O)cccc4[C@@](C)(O)[C@H]3C[C@@H]12`, the molecule was called inactive with NCBI gene 100848466. Regarding `CCNS(=O)(=O)C(F)(F)C(F)(F)C(F)(F)C(F)(F)C(F)(F)C(F)(F)C(F)(F)C(F)(F)F`, the result in assay [7] was inactive.
